“And” between values parts separate entries of the source, which are not always exact repeats. Equal entries are not always repeated. The source made the active and inactive calls.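 The calls were made as follows, unless noted: active = inhibition at or above 50% relative to wild type and mutant plate controls; inactive = inhibition below 50%.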
Columns and labels:
[1] = inhibitors of TNFa-induced NFkB p65 translocation, primary screen, imaging, HUVEC, MLSMR starter and 10KST1 sets (AID 438;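 active = inhibition above 20% together with a positive visual image hit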;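 also: compound added about 3h40 before a 20 min TNFalpha stimulation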;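 as to inhibition: signal is the nuclear over cytoplasmic p65 intensity ratio per well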); details: HUVEC TNFa-induced p65 nuclear translocation; cell count: measured here: nuclei count (cytotoxicity indicator), at 2.08 µM; inhibition: at 2 µM, stronger effect = higher value, 0% TNFa-plus-vehicle, 100% no-TNFa wells
[2] = reduction of polyQ htt aggregates in cells – imaging, exon1htt(103Q)mCFP cells, high-content imaging, primary screen (AID 483;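 active = visual image review flags a hit and inhibition of aggregation exceeds 20%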;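 also: compound exposure lasted 3 days before fixation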;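 as to nuclei count: percent of the per-plate median nuclei count of sample wells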); details: exon1htt(103Q)mCFP cell line, aggregate imaging, at 2 µM; inhibition of aggregation: stronger effect = higher value; nuclei count: measured here: cell count, toxicity
[3] = endothelial E-selectin expression blockers – imaging, HUVEC, immunofluorescence, MLSMR starter and 10KST1 sets, primary screen (AID 487;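 active = visually confirmed hit in the image check and inhibition above 20%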;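 as to inhibition: signal is fraction of cell area covered by stained E-selectin grains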;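 as to nuclei count: 100% = median nuclei count of all wells on the same plate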); details: HUVEC TNFalpha-induced E-selectin immunofluorescence imaging, at 2 µM; inhibition: stronger effect = higher value; nuclei count: measured here: cell number, toxicity
[4] = Primary imaging screen for DUSP6 inhibitors that restore phospho-Erk in transfected HeLa cells, chemical complementation (AID 609;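 active = compounds giving at least 50% inhibition in the cell-based MKP-3 phosphatase rescue imaging test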;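 as to inhibition: phospho-Erk level distribution per well compared with pooled transfected vehicle control wells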); details: HeLa MKP-3 transfected, phospho-Erk imaging KS statistic, at 10 µM, cells stimulated with TPA for 15 min
[5] = target: Dual specificity protein phosphatase 6 (Homo sapiens) (UniProt Q16828); assay: as above; details: HeLa MKP-3 transfected, phospho-Erk imaging KS statistic; at 10 µM; stronger effect = higher value; cells stimulated with TPA for 15 min
[6] = target: Voltage-gated potassium channel subunit beta-2 (Rattus norvegicus) (UniProt P62483); assay: inhibitors of rat Kvbeta2 reductase activity – biochemical, NADPH fluorescence, primary screen (AID 622;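 active = fluorescence slope higher than the sample average by over 3 SD, cut at about -0.22 in these data, passing the limit was not always enough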;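 also: slope of raw intensity against log time taken from 70 to 1610 s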); details: recombinant KvBeta, 4-cyanobenzaldehyde reduction, at 10 µM, stronger effect = higher value
[7] = target: Voltage-gated potassium channel subunit beta-2 (Rattus norvegicus) (UniProt P62483); assay: enhancers of rat Kvbeta2 NADPH turnover – biochemical, NADPH fluorescence, primary screen (AID 623;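 active = NADPH fluorescence slope more negative than the mean of all samples by about 3 SD, 99.7% confidence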;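 also: fluorescence intensity change per second fitted from 20 to 320 s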); details: Recombinant KvBeta, NADPH fluorescence decrease slope, 10 min; at 10 µM; stronger effect = lower value
[8] = target: Alpha-2C adrenergic receptor (Homo sapiens) (UniProt P18825); assay: compounds altering alpha2C-coupled GIRK flux – cell-based, HEK293 alpha2C/GIRK1/2, thallium flux, primary screen (AID 624;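 active = fluorescence slope after compound addition differing from the mean of all screened samples at 99.7% confidence, in either direction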;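 also: slope of fluorescence ratio to pre-addition baseline per second over 15 to 24 s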); details: thallium flux BTC fluorescence, at 10 µM, actives lie on both sides
[9] = inhibitors of larval lipid processing in zebrafish, primary screen, whole organism, PED6 fluorescence, gall bladder and intestine (AID 686;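 active = a full or partial loss of lipid-probe fluorescence in the fish gall bladder, intestine or both, judged by eye; inactive = no fluorescence loss, or compound toxic to the fish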;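 also: larvae 5 to 7 days old with five fish per well; signal comes from phospholipase A2 cleavage of quenched PED6 carried via bile; overnight exposure to compound and PED6 before scoring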); details: Zebrafish larvae PED6 lipid processing, fluorescence scoring; screened at 20 µM (by protocol)
[10] = loss of swimming-algae plug formation – whole organism, Chlamydomonas reinhardtii, WT vs cilia-less mutant, absorbance, 96-well, primary screen (AID 463189); details: Chlamydomonas reinhardtii gravitaxis, OD600 absorbance, 2 days; at 10 µM; stronger effect = higher value;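 also: 0% = wild type cc124 cells in DMSO and 100% = ciliumless bld1 mutant cells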
[11] = blockers of RIG-like receptor reporter activation – cell-based, Sendai virus stimulus, luciferase, 10K MLSCN set, TLR/RLR signaling modifier project, primary screen (AID 602276;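 active = inhibition at or above 50% at 10 µM; inactive = inhibition below 50%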;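 also: firefly luciferase from ISG56 promoter only with Renilla not read in this screen; 0% = Sendai virus plus DMSO and 100% = medium plus DMSO without virus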); details: HEK293 RL24 IRF3 luciferase reporter, at 10 µM, stronger effect = higher value
[12] = TLR3 IRF3 reporter activation blockers – cell-based, poly I:C stimulus, luciferase, 10K MLSCN set, primary screen (AID 602277;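 active = inhibition of the reporter signal at or above 50%; inactive = inhibition below 50%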); details: HEK293-TLR3 RL24 IRF3 luciferase reporter, at 10 µM, stronger effect = higher value
[13] = measured here: cell density z-score
[14] = measured here: nuclear c-Myc green intensity z-score
[15] = measured here: nuclear pErk red intensity z-score, stronger effect = higher value

Sequence of Dual specificity protein phosphatase 6 (Homo sapiens) (Q16828 whole entry, looked up): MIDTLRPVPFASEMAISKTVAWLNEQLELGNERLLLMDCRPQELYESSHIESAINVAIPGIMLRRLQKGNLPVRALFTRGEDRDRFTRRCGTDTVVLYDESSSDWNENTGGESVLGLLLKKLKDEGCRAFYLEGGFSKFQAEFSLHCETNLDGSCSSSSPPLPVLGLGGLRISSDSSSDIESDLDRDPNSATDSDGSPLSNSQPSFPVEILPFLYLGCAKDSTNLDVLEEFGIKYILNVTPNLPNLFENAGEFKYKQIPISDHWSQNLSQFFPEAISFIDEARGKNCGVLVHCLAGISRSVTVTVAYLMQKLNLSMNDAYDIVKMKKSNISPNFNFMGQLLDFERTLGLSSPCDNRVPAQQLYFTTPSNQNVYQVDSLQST
Sequence of Voltage-gated potassium channel subunit beta-2 (Rattus norvegicus) (P62483 whole entry, looked up): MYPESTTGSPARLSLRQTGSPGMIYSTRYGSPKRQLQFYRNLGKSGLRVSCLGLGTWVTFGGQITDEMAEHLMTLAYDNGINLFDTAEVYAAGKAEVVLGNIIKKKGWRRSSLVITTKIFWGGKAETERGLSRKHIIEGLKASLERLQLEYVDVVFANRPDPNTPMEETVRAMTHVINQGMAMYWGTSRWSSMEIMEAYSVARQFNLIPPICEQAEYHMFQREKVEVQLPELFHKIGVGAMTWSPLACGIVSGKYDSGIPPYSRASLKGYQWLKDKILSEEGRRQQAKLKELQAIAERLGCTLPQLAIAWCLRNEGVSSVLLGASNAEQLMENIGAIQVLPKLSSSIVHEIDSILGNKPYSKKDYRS
Sequence of Alpha-2C adrenergic receptor (Homo sapiens) (P18825 whole entry, looked up): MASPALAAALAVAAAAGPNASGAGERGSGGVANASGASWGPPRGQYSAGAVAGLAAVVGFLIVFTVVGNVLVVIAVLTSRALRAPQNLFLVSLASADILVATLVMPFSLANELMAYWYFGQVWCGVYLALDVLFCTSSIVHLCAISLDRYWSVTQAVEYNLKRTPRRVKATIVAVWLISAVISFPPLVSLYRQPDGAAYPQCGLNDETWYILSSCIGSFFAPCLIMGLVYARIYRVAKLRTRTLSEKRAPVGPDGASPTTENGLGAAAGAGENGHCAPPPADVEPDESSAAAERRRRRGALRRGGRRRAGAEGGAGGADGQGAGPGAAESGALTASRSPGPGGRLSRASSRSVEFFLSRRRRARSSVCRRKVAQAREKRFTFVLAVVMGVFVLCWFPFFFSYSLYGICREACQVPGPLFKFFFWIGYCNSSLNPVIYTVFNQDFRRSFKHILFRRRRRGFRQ

Row | Compound | cell count [1] | inhibition [1] | inhibition of aggregation [2] | nuclei count [2] [%] | inhibition [3] | nuclei count [3] [%] | z-score [4, 13] | z-score [4, 14] | z-score [4, 15] | inhibition [5] | fluorescence slope [6] | NADPH fluorescence slope [7] | slope [8] | outcome [9] | inhibition [10] | inhibition [11] | inhibition [12]
1 | CC(=O)Nc1ccc(S(=O)(=O)Nc2nc3n(n2)C(c2ccccc2)CC(=O)N3)cc1 (stereo not given) | 456 | -7.4% (inactive) | -5.2% (inactive) | 116 | -106% (inactive) | 137 | -0.235 | -1.01 | 1.56 | 21% (inactive) | -0.507 (inactive) | -2e-05 (inactive) | 0.00521 (inactive) | inactive | -0.258% (inactive) | 16.4% (inactive) | 16.2% (inactive)
2 | Cc1ccc(C)c(OCCCC(C)(C)C(=O)O)c1 | 624 | -1.4% (inactive) | 26.1% (inactive) | 107 | -52.3% (inactive) | 122 | 0.389 | 0.0218 | 0.246 | 7.39% (inactive) | -0.536 (inactive) | -3.5e-05 (inactive) | 0.00591 (inactive) | inactive | 36% (inactive) | 17.7% (inactive) | 39.7% (inactive)
3 | C=CCOc1nc2c(c(=O)n(C)c(=O)n2C)n1Cc1c(Cl)cccc1Cl | 556 | -2.9% (inactive) | -47.7% (inactive) | 115 | 14% (inactive) | 113 | -0.686 | 2.36 | -0.556 | -4.7% (inactive) | -0.502 (inactive) | -0.000118 (inactive) | 0.00485 (inactive) | inactive | -9.21% (inactive) | 11.4% (inactive) | 16% (inactive)
4 | CC1=NN(c2ccccc2)C(=O)C1 | 619 | -5.9% (inactive) | 2.5% (inactive) | 98 | -82.4% (inactive) | 130 | 0.599 | -0.649 | 1.01 | 9.37% (inactive) | -0.432 (inactive) | 5.3e-06 (inactive) | 0.00466 (inactive) | inactive | 11.5% (inactive) | -68.4% (inactive) | 52% (active)
5 | COc1ccc(Cl)cc1C(=O)NCCc1ccc(S(=O)(=O)NC(=O)NC2CCCCC2)cc1 | 517 | -3.1% (inactive) | -17.2% (inactive) | 105 | 48.6% (inactive) | 80.7 | 0.545 | -1.59 | -0.882 | 5.79% (inactive) | -0.462 (inactive) | -5.3e-05 (inactive) | 0.00532 (inactive) | inactive | 3.54% (inactive) and -10.9% (inactive) | 19.2% (inactive) | 42.8% (inactive)
6 | N=c1c[n+](N2CCOCC2)[n-]o1 | 605 | -7.1% (inactive) | 4.6% (inactive) | 86.9 | -109% (inactive) | 139 | 0.144 | -0.44 | 0.201 | -8.38% (inactive) | -0.496 (inactive) | -5.7e-05 (inactive) | 0.00445 (inactive) | inactive | 5.26% (inactive) and -2.73% (inactive) | 19.5% (inactive) | 43.7% (inactive)
7 | O=C(O)Cc1ccc(-c2ccccc2)cc1 | 636 | -3% (inactive) | -7.3% (inactive) | 105 | -30.6% (inactive) | 123 | 1.25 | 0.515 | -0.372 | 19% (inactive) | -0.444 (inactive) | -4.7e-05 (inactive) | 0.00497 (inactive) | inactive | -15% (inactive) | 8.68% (inactive) | 34.8% (inactive)
8 | CNCCCC12CCC(c3ccccc31)c1ccccc12 | 541 | -4.8% (inactive) | 19.8% (inactive) | 83.4 | -80.6% (inactive) | 114 | -1.24 | 0.435 | 1.73 | 3.45% (inactive) | -0.501 (inactive) | -9.7e-05 (inactive) | 0.00463 (inactive) | inactive | 6.33% (inactive) and 2.26% (inactive) | -23.6% (inactive) | 55.4% (active)
9 | COc1ccccc1N1CCN(CC(O)COc2cccc3ccccc23)CC1 (stereo not given) | 617 | -3.6% (inactive) | -18.7% (inactive) | 108 | -26.2% (inactive) | 107 | 0.673 | -1.31 | -2.39 | 8% (inactive) | -0.431 (inactive) | -7.7e-05 (inactive) | 0.00349 (inactive) | inactive | 7.05% (inactive) and 42.9% (inactive) | 16.5% (inactive) | 36.9% (inactive)
10 | Cn1ncc2c(Nc3ccccc3Br)ncnc21 | 339 | -21% (inactive) | 21.2% (inactive) | 99.3 | -72.4% (inactive) | 128 | 0.246 | -0.649 | -0.252 | 14% (inactive) | -0.443 (inactive) | -2.6e-05 (inactive) | 0.00658 (inactive) | inactive | 13.6% (inactive) | 2.79% (inactive) | -6.76% (inactive)
11 | CN1CCC(=C2c3ccccc3C=Cc3ccccc32)CC1 | 599 | -6% (inactive) | -5.2% (inactive) | 104 | -80% (inactive) | 131 | 0.654 | 1.45 | -1.1 | 9.37% (inactive) | -0.438 (inactive) | -6.6e-05 (inactive) | 0.00408 (inactive) | inactive; toxic | 12% (inactive) and 38.6% (inactive) | 18.4% (inactive) | 46.7% (inactive)
12 | CC(C)Cc1nc(N2CCN(C(=O)c3ccco3)CC2)c(C#N)c2c1CCC2 | 615 | 2% (inactive) | -13.4% (inactive) | 106 | -37.8% (inactive) | 116 | 0.33 | 2.04 | -0.551 | -1.75% (inactive) | -0.498 (inactive) | -7e-05 (inactive) | 0.00426 (inactive) | inactive | -2% (inactive) | 10.7% (inactive) | 12.6% (inactive)
13 | N#Cc1nc(-c2cccs2)oc1NCCc1ccccc1 | 421 | -5.5% (inactive) | 2.8% (inactive) | 101 | -33.7% (inactive) | 109 | -0.62 | -0.621 | -1.02 | -6.48% (inactive) | -0.332 (inactive) | 1.7e-05 (inactive) | 0.00708 (inactive) | inactive | 11.6% (inactive) | -37.1% (inactive) | -77.6% (inactive)
14 | CN(C)CCC=C1c2ccccc2CCc2ccccc21 | 541 | -3.1% (inactive) | 2.1% (inactive) | 107 | -17.7% (inactive) | 126 | 0.892 | -0.494 | 0.732 | -0.493% (inactive) | -0.449 (inactive) | -6.5e-05 (inactive) | 0.00605 (inactive) | inactive | 6.87% (inactive) and 12.5% (inactive) | -9.05% (inactive) | 51% (active)
15 | Cc1cc(C)nc(NC2=NCC(=O)N2c2ccc(Cl)cc2)n1 | 641 | -3.3% (inactive) | -9.6% (inactive) | 111 | -78.7% (inactive) | 107 | 0.855 | 0.968 | -1.07 | 13.9% (inactive) | -0.492 (inactive) | -1.6e-05 (inactive) | 0.00625 (inactive) | inactive | -3.81% (inactive) | 15.2% (inactive) | 17.2% (inactive)
16 | Cn1cc(NC(=O)c2cc(NC(=O)c3cc(NC=O)cn3C)cn2C)cc1C(=O)NCCC(=N)N | 571 | -3.6% (inactive) | -13.8% (inactive) | 96.4 | -15.4% (inactive) | 95.1 | -1.3 | 0.0863 | -0.177 | -0.493% (inactive) | -0.499 (inactive) | -3.2e-05 (inactive) | 0.00517 (inactive) | inactive | -16.5% (inactive) | 19.8% (inactive) | 37.3% (inactive)
17 | Cc1cc(C)nc(NC(=O)c2ccc(OC(C)C)cc2)n1 | 520 | -2.7% (inactive) | -1.7% (inactive) | 110 | -53% (inactive) | 123 | 0.524 | 1.41 | -0.231 | 17% (inactive) | -0.449 (inactive) | -4.9e-05 (inactive) | 0.00572 (inactive) | inactive | -2.45% (inactive) | -1.16% (inactive) | -12.9% (inactive)
18 | COCCCN1C(=O)C(O)=C(C(=O)c2ccco2)C1c1ccc(Br)cc1 (stereo not given) | 417 | -4.6% (inactive) | -13.4% (inactive) | 107 | -25.5% (inactive) | 117 | -1.16 | 0.864 | 0.315 | -4.7% (inactive) | -0.457 (inactive) | 7.2e-06 (inactive) | 0.00512 (inactive) | inactive | 6.25% (inactive) | 23.9% (inactive) | 22.2% (inactive)
19 | CN(C)CCOC(=O)C(c1ccccc1)C1(O)CCCC1 (stereo not given) | 635 | -7.2% (inactive) | -8.5% (inactive) | 102 | -51% (inactive) | 110 | 0.315 | 0.351 | 1.54 | -6.41% (inactive) | -0.432 (inactive) | -7.3e-05 (inactive) | 0.00471 (inactive) | inactive | 13.5% (inactive) | 15.3% (inactive) | 45.7% (inactive)
20 | COc1ccc(NS(=O)(=O)c2ccc(N)cc2)nn1 | 634 | -10.4% (inactive) | -19.4% (inactive) | 99.2 | -67.7% (inactive) | 114 | -2.14 | -1.5 | 2.96 | 3.45% (inactive) | -0.412 (inactive) | 5.7e-06 (inactive) | 0.00455 (inactive) | inactive | 15% (inactive) | 15.8% (inactive) | 27.8% (inactive)

— PubChem BioAssay
